Laboratory results: PubChem BioAssay AID624483 (NMMLSC, 2012)
The whole screen tested about 360,000 compounds, of which about 11,000 (3.1%) were called active. Inconclusive results (about 2%) are left out. What follows is part of a selection rich in actives, with near analogues and random picks from the rest. Values without a mark were called inactive. Cut-off read from the data, not from the text of the source: active = fluorescence intensity above about 16000; inconclusive = no clear call, values can overlap the other calls; inactive = below that.

Assay: counter-screen for toxin protease inhibitors: compound fluorescence, primary screen, artefact control for toxin protease inhibitor project, biochemical, multiplex microsphere, HTS (AID 624483)
Settings: compound autofluorescence counterscreen, microsphere flow cytometry; stronger effect = higher value
For `O=C(C(Cl)Cl)N1CCN(c2ccccn2)CC1`, the fluorescence intensity was 2340. Work on `C[C@H]1Cn2cnc(C(=O)N[C@@H](Cc3c[nH]c4ccccc34)C(=O)OC(C)(C)C)c2C(=O)N1` yielded a fluorescence intensity of 3860. In the case of `Cc1ccc2oc(C(=O)N3CCN(C)C[C@@H]3C(C)C)c(C)c2c1`, the fluorescence intensity is reported as 3260. Work on `COC(=O)c1ccc(OCC(O)CN(CCO)CC(O)Cn2ccc3ccccc32)cc1` (stereo not drawn) yielded a fluorescence intensity of 2540. For `CO/N=C/c1ccc(N2CCN(C(=O)c3cccc(Cl)c3)CC2)c([N+](=O)[O-])c1`, the fluorescence intensity was 22700 (active). In the case of `C[C@H](NC(=O)OC(C)(C)C)c1nnc(SCC(=O)Nc2ccc(Br)cc2)o1`, the fluorescence intensity is reported as 16800 (active). With `Oc1ccc(Cl)cc1/C=N/c1nc2ccccc2[nH]1` the fluorescence intensity was 22500 (active). In the case of `Cc1ccc(N(Cc2ccc(C(=O)Nc3ccccc3C(=O)NCc3ccco3)cc2)S(C)(=O)=O)cc1C`, the fluorescence intensity is reported as 25100 (active). With `COc1cccc(NC(=O)CCc2nnc3ccc(N4CCC(C)CC4)nn23)c1` the fluorescence intensity was 5600. `CCOc1ccc(-n2c(SCC(N)=O)nnc2-c2ccco2)cc1` gave a fluorescence intensity of 3680. With `CCC(Oc1ccccc1)C(=O)OCC(=O)Nc1c(C)nn(-c2ccccc2)c1C` (stereo not drawn) the fluorescence intensity was 3640. Work on `O=S1(=O)C[C@@H](N2CCN(CCO)CC2)[C@H](COCc2ccccc2)N1` yielded a fluorescence intensity of 4260. For `O=C(CSc1nc2cccc(F)c2c(=O)n1-c1ccccc1)Nc1ccc2c(c1)CCC2`, the fluorescence intensity was 4620. `CC(=O)c1c(O)n(C2CCCCCC2)c(=O)[nH]c1=O` showed a fluorescence intensity of 2970. For `Cn1c2c(c(=O)n(C)c1=O)[C@@H]1c3c(ccc4ccccc34)OC[C@@H]1CO2`, the fluorescence intensity was 3510. With `COc1c(O)ccc2c1CN1CCc3cc4c(cc3C1C2)OCO4` (stereo not drawn) the fluorescence intensity was 4960. For `O=C(Nc1cccc(C(=O)N2CCCC2)c1)c1ccccc1`, the fluorescence intensity was 23500 (active). `O=C(NC(=S)Nc1cccc(-c2ccc(CO)o2)c1)c1cccs1` showed a fluorescence intensity of 4550. Work on `O=C(CSc1nc2ccccc2c(=O)n1Cc1ccc(F)cc1)NCC1CCCO1` (stereo not drawn) yielded a fluorescence intensity of 6760. `O=C(NCc1ccc2c(c1)OCO2)c1ccc(Cl)s1` gave a fluorescence intensity of 3620. Compound `Cc1cccc(CNC(=O)c2sc(=O)n(Cc3ccccc3C)c2C)c1` has a fluorescence intensity of 4210. With `CCOC(=O)C1=C(c2ccccc2)NC(=O)NC1c1cc(OC)c(OC)cc1OC` (stereo not drawn) the fluorescence intensity was 2970. In the case of `Cc1cccc(-n2ncc(C#N)c2-n2cccc2)c1`, the fluorescence intensity is reported as 19100 (active). Compound `C=CCN1C(=O)C2(C(C(=O)OCC)=C(N)Oc3c2c(=O)oc2ccccc32)c2ccccc21` (stereo not drawn) has a fluorescence intensity of 4120. For `Clc1ccc(C=NC23CN4CN(CN(C4)C2)C3)cc1`, the fluorescence intensity was 3520. `Cc1ccc(C)c(N2C(=O)CS/C2=N\NC(=O)c2ccccc2Cl)c1` showed a fluorescence intensity of 9520. Compound `C#Cc1ccc(NC(=O)C2(C)CCN2C(=O)Cc2ccc(-c3ccccc3)cc2)cc1` (stereo not drawn) has a fluorescence intensity of 3720. In the case of `CCSc1nc(=S)n(CC)c(C)c1C(C)=O`, the fluorescence intensity is reported as 19400 (active). In the case of `O=c1ccc(S(=O)(=O)N2CCCC2)cn1Cc1nc(-c2ccccc2)no1`, the fluorescence intensity is reported as 3920. With `O=C(O)C1CCCN1S(=O)(=O)c1ccc2c(c1)CCC2` (stereo not drawn) the fluorescence intensity was 7810. `Cc1ccccc1S(=O)(=O)NC(=O)C1(C)CCN1C(=O)C1(c2ccc(Cl)cc2)CC1` (stereo not drawn) gave a fluorescence intensity of 4140. In the case of `O=C(Nc1ccc(OCCO)cc1)c1csc([C@H]2C[C@H](O)[C@@H](CO)O2)n1`, the fluorescence intensity is reported as 4100. In the case of `CCOC(=O)C1CCN(Cc2nnc(-c3cccc(Br)c3)o2)CC1`, the fluorescence intensity is reported as 3660. In the case of `Cc1ccccc1N1CCN(CC(=O)NCc2ccc(Cl)cc2)CC1`, the fluorescence intensity is reported as 4200. In the case of `O=C(Nc1ccc(-c2nnc(-c3ccccc3)o2)cc1)C1CCCO1` (stereo not drawn), the fluorescence intensity is reported as 23500 (active). With `Nc1ncnc2c1ncn2[C@@H]1O[C@H](CNC(=O)[C@H](N)Cc2cccnc2)[C@@H](O)[C@H]1O` the fluorescence intensity was 6300. For `CN1CCN(c2ccc([N+](=O)[O-])c(Sc3nc4ccccc4[nH]3)c2)CC1`, the fluorescence intensity was 16500 (active). Work on `COC(=O)[C@]12CCCCC=C1N(Cc1ccco1)C(=O)[C@H](CC(=O)NCCCCc1ccccc1)C2` yielded a fluorescence intensity of 5100. `COc1ccccc1CNS(=O)(=O)c1ccc(C)cc1` showed a fluorescence intensity of 3200. `O=C(NCCS(=O)(=O)N1CCN(c2ccccc2)CC1)c1cc(=O)c2ccccc2o1` showed a fluorescence intensity of 2940. Compound `CCOc1ccc(NC(=O)CN(C)C(=O)Cc2sc(C)nc2-c2ccc(F)cc2)cc1OCC` has a fluorescence intensity of 8360. `CCOC(=O)c1sc(NC(=O)c2sc(C)nc2C)nc1C` gave a fluorescence intensity of 3060. Compound `Cc1cc(=O)oc2cc(NC(=O)C(C)Oc3ccccc3)ccc12` (stereo not drawn) has a fluorescence intensity of 5330. For `Cc1occc1C(=O)Nc1nnc(C2CCCCC2)s1`, the fluorescence intensity was 22300 (active). In the case of `O=C(Cc1ccc(Cl)cc1)NCc1nc(-c2ccccc2)no1`, the fluorescence intensity is reported as 3500. `CCOc1cc2[nH]c(=S)n(Cc3ccc(C(=O)N4CCN(C)CC4)cc3)c(=O)c2cc1OCC` gave a fluorescence intensity of 5670. In the case of `Cc1ccc(S(=O)(=O)N2CCCCC2)cc1NC(=O)CCNC(=O)c1ccccc1Cl`, the fluorescence intensity is reported as 3400. In the case of `O=C(Nc1ccc(C(=O)N2CCOCC2)cc1)Nc1cccc(C(F)(F)F)c1`, the fluorescence intensity is reported as 6040. `O=C(CNC(=O)c1ccccc1F)c1ccc(Br)cc1` gave a fluorescence intensity of 4100. `O=C(NCCCNC(=O)c1ccccc1Cl)c1cnccn1` gave a fluorescence intensity of 4420. `O=C(CCl)Nc1ccc(Sc2ccc(NC(=O)CCl)cc2)cc1` showed a fluorescence intensity of 4330. `O=C(NNS(=O)(=O)c1ccc(Cl)cc1)C1CCN(Cc2ccccc2)CC1` showed a fluorescence intensity of 9590. Compound `O=C(COc1ccc(Br)cc1)OCC(=O)c1ccc[nH]1` has a fluorescence intensity of 3140. With `COc1ccc(OC)c(C(O)c2ncc(-c3cccc(C(F)(F)F)c3)[nH]2)c1` (stereo not drawn) the fluorescence intensity was 3890. In the case of `COc1ccc2c(c1)CCc1c(C(=O)N3CCc4ccccc4C3)noc1-2`, the fluorescence intensity is reported as 21600 (active). For `CCCCn1nnnc1C1(C)CCC(=O)N1Cc1ccc(OC)c(OC)c1` (stereo not drawn), the fluorescence intensity was 5290. For `O=C(CCn1c(=S)[nH]c2ccccc2c1=O)NCCCN1CCCC1=O`, the fluorescence intensity was 22700 (active). In the case of `COc1cccc(-c2cc3nc(NCc4ccccc4OC)n(C)c(=O)c3s2)c1`, the fluorescence intensity is reported as 2860.
